In PubChem BioAssay AID743105 (Vanderbilt Specialized Chemistry Center, 2013):
Calls of active or inactive are those of the source. The rule behind the calls is not given here.

The molecules below were run against Muscarinic acetylcholine receptor M4 (Homo sapiens) (UniProt P08173) (assay: human M4 receptor modulation in M5 NAM selectivity check, counter-screen for M5 NAM project, cell-based, CHO-K1 hM4/Gqi5, Fluo-4 calcium flux, ACh EC20 (AID 743105)). Settings: series mostly up to 30 µM.
Sequence of Muscarinic acetylcholine receptor M4 (Homo sapiens) (P08173 whole entry, looked up): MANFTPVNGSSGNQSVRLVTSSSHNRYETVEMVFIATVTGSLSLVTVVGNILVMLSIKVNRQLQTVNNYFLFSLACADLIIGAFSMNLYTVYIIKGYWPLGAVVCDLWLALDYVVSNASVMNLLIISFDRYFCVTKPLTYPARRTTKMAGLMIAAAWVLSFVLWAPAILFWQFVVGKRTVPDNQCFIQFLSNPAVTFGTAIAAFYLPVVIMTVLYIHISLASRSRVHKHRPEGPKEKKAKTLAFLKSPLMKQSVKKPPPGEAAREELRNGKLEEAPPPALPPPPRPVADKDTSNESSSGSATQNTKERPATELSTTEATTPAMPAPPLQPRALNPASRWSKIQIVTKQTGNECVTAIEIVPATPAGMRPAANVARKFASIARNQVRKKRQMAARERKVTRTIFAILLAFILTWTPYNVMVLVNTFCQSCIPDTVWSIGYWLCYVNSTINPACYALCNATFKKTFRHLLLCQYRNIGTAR
In the case of `O=C(c1ccc(F)cc1)N1CCN2C(=O)c3ccccc3C12c1ccccc1` (stereo not given), the outcome is reported as “inactive”.
`O=C(c1ccc(F)c(F)c1)N1CCN2C(=O)c3ccccc3[C@@]12c1ccc(Cl)cc1` was tested, and the outcome was “inactive”.
In the case of `O=C(c1ccc(F)c(F)c1)N1CCN2C(=O)c3ccccc3C12c1ccccc1` (stereo not given), the outcome is reported as “inactive”.
`O=C(c1ccc(F)c(F)c1)N1CCN2C(=O)c3ccccc3C12c1ccc(Cl)cc1` (stereo not given) was tested, and the outcome was “inactive”.
For `O=C(c1cc(F)cc(F)c1)N1CCN2C(=O)c3ccccc3C12c1ccc(Cl)cc1` (stereo not given), the outcome was “inactive”.
